Test results: ChEMBL document CHEMBL2218924, “A broad activity screen in support of a chemogenomic map for kinase signalling research and drug discovery” (Biochem J, 2013)

Key:
[1] = target: T1, Serine/threonine-protein kinase 3 (Homo sapiens) (UniProt Q13188); conditions: at 1 µM
T1 sequence (whole entry): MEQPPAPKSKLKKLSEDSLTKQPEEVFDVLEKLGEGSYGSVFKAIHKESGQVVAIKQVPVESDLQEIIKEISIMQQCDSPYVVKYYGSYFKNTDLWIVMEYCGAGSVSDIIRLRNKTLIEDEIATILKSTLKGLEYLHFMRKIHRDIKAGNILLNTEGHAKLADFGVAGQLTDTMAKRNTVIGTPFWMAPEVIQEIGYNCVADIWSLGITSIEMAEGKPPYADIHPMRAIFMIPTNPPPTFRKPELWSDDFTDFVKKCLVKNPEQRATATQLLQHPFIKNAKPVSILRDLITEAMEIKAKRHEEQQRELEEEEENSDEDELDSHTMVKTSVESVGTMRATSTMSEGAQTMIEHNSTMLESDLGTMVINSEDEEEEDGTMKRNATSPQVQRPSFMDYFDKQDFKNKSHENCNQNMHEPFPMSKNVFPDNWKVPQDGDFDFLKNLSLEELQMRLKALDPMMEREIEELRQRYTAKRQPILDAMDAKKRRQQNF

[2] = target: T1, Serine/threonine-protein kinase 3 (Homo sapiens); conditions: at 10 µM
[3] = target: Serine/threonine-protein kinase 24 (Homo sapiens) (UniProt Q9Y6E0); conditions: at 1 µM
[4] = target: Serine/threonine-protein kinase 24 (Homo sapiens) (UniProt Q9Y6E0); conditions: at 10 µM
[5] = target: T2, Tyrosine-protein kinase Mer (Homo sapiens) (UniProt Q12866); conditions: at 1 µM
T2 sequence (whole entry): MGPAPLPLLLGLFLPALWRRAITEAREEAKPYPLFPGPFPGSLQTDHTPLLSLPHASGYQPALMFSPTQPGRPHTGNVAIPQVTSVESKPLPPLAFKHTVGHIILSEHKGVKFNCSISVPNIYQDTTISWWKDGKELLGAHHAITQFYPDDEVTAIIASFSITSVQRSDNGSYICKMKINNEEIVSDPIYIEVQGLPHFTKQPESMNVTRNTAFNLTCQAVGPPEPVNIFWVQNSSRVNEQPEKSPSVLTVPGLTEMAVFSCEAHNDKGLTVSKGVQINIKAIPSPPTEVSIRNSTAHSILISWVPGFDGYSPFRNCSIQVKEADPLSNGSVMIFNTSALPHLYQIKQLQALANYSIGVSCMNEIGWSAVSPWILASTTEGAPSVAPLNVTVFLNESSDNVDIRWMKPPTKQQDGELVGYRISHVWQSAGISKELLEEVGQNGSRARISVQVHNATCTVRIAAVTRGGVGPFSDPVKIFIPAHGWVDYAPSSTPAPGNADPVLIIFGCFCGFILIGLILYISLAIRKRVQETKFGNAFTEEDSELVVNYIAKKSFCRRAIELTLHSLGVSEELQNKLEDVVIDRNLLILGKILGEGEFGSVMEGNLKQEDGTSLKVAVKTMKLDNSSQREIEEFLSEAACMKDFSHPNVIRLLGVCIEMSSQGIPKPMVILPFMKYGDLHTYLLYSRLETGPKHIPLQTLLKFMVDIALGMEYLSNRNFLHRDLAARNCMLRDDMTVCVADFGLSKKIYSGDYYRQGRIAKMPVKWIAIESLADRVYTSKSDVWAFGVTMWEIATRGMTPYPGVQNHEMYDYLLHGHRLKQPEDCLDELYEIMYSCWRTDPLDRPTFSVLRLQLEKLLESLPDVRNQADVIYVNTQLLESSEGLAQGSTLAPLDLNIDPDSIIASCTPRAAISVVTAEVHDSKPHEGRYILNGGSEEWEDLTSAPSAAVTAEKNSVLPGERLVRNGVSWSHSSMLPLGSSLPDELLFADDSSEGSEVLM

[6] = target: T2, Tyrosine-protein kinase Mer (Homo sapiens); conditions: at 10 µM
[7] = target: Hepatocyte growth factor receptor (Homo sapiens) (UniProt P08581); conditions: at 1 µM
[8] = target: Hepatocyte growth factor receptor (Homo sapiens) (UniProt P08581); conditions: at 10 µM
[9] = target: MAP kinase-interacting serine/threonine-protein kinase 2 (Homo sapiens) (UniProt Q9HBH9); conditions: at 1 µM
[10] = target: MAP kinase-interacting serine/threonine-protein kinase 2 (Homo sapiens) (UniProt Q9HBH9); conditions: at 10 µM
[11] = target: T3, Muscle, skeletal receptor tyrosine-protein kinase (Homo sapiens) (UniProt O15146); conditions: at 1 µM
T3 sequence (whole entry): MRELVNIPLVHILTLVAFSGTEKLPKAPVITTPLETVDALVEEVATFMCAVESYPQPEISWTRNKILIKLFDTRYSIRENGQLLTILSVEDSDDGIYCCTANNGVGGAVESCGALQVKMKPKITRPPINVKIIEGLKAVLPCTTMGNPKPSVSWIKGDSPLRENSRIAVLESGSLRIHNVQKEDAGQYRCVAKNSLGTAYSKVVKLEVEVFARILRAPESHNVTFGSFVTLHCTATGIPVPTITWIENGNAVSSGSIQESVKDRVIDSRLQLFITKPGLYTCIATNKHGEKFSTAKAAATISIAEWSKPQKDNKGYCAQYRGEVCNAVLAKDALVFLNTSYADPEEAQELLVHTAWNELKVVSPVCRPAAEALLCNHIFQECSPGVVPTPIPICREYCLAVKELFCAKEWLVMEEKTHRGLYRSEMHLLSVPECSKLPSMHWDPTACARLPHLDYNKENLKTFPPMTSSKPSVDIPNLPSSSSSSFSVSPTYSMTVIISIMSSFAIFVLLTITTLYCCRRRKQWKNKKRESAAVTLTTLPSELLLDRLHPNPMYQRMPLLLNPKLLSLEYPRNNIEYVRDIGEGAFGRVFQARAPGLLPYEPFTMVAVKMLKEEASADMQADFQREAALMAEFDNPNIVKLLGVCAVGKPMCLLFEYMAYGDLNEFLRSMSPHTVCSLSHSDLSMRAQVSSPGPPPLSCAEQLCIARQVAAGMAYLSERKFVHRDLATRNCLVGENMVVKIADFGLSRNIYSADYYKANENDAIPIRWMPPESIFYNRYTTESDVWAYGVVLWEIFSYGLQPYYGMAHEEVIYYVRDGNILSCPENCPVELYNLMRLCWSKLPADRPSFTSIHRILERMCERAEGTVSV

[12] = target: T3, Muscle, skeletal receptor tyrosine-protein kinase (Homo sapiens); conditions: at 10 µM
[13] = target: T4, Serine/threonine-protein kinase Nek11 (Homo sapiens) (UniProt Q8NG66); conditions: at 1 µM
T4 sequence (whole entry): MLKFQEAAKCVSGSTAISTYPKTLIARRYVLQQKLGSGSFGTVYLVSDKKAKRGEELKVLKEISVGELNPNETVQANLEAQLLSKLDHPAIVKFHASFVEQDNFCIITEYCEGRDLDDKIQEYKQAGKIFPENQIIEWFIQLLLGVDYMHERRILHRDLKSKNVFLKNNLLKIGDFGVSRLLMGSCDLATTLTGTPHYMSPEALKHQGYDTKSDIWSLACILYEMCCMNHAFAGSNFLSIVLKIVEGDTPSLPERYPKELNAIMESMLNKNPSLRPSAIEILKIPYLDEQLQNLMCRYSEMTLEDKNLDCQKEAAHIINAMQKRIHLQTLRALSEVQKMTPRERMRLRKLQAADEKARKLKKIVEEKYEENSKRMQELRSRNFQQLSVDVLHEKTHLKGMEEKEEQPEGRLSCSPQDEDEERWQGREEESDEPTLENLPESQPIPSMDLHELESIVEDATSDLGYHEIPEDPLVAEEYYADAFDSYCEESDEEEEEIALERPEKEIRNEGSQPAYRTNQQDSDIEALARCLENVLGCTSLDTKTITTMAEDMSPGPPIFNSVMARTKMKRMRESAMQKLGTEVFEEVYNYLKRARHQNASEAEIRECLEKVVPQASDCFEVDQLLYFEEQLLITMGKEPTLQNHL

[14] = target: T4, Serine/threonine-protein kinase Nek11 (Homo sapiens); conditions: at 10 µM
[15] = target: T5, Serine/threonine-protein kinase Nek2 (Homo sapiens) (UniProt P51955); conditions: at 1 µM
T5 sequence (whole entry): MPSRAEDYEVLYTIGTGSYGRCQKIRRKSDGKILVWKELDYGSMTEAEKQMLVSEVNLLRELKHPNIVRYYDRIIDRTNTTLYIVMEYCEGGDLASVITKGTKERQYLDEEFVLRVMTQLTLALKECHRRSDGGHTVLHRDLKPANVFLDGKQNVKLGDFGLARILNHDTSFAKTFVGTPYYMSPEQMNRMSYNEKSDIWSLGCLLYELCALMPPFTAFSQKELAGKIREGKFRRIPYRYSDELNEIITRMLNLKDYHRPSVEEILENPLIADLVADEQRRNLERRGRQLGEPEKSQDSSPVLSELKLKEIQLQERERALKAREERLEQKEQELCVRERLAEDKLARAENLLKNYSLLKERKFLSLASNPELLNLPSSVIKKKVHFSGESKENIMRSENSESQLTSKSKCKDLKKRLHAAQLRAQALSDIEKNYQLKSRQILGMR

[16] = target: T5, Serine/threonine-protein kinase Nek2 (Homo sapiens); conditions: at 10 µM
[17] = target: T6, Serine/threonine-protein kinase Nek3 (Homo sapiens) (UniProt P51956); conditions: at 1 µM
T6 sequence (whole entry): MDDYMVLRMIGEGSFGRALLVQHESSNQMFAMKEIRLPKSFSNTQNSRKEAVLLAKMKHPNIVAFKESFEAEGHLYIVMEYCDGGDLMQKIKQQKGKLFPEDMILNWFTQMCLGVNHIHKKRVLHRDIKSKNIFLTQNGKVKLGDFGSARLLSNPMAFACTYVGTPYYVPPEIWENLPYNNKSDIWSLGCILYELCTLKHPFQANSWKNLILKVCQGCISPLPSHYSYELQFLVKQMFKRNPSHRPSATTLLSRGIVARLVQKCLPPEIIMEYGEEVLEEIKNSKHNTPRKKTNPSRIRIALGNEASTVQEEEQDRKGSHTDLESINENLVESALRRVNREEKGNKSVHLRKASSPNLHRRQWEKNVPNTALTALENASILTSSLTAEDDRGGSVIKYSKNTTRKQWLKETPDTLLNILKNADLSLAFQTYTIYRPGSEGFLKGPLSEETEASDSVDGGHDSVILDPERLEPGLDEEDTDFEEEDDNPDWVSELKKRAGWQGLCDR

[18] = target: T6, Serine/threonine-protein kinase Nek3 (Homo sapiens); conditions: at 10 µM
[19] = target: Serine/threonine-protein kinase tousled-like 2 (Homo sapiens) (UniProt Q86UE8); conditions: at 1 µM
[20] = target: Serine/threonine-protein kinase tousled-like 2 (Homo sapiens) (UniProt Q86UE8); conditions: at 10 µM

Chain of Hepatocyte growth factor receptor (Homo sapiens) (P08581 whole entry): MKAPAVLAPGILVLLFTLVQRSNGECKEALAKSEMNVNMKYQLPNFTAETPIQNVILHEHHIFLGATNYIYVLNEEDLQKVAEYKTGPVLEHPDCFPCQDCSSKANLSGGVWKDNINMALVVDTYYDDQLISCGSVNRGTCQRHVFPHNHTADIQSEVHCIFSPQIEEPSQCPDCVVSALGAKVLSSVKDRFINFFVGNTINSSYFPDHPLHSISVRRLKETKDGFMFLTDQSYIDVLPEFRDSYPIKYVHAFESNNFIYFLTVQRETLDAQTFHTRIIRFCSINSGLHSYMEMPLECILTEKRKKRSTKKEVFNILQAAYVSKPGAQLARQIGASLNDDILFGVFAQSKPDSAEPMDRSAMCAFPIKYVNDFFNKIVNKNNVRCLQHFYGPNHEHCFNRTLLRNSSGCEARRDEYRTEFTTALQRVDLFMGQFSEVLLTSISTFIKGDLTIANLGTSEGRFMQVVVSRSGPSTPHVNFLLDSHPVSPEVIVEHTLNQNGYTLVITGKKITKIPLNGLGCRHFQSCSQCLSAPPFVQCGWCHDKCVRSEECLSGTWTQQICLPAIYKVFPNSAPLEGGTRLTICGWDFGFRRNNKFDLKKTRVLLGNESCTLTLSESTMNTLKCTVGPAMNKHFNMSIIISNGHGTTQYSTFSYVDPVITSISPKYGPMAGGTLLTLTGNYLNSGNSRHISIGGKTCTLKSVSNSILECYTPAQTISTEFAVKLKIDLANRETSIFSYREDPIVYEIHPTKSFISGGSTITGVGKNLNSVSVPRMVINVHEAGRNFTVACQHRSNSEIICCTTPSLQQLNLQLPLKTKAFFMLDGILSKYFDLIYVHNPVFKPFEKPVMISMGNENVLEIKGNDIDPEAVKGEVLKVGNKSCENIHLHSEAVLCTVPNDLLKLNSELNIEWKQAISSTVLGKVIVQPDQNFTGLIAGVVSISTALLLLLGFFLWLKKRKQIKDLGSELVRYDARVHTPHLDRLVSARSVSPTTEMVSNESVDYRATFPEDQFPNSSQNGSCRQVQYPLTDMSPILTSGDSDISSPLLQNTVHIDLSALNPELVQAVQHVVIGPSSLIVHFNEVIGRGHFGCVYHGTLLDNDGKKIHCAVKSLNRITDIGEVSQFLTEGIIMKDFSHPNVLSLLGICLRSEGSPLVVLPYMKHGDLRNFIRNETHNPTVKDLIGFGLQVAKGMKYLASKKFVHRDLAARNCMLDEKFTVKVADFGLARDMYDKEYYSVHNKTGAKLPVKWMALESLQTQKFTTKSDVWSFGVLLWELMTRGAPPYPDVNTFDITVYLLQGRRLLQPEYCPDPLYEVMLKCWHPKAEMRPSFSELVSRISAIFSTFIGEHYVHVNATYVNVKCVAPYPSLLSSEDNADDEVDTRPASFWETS
Chain of MAP kinase-interacting serine/threonine-protein kinase 2 (Homo sapiens) (Q9HBH9 whole entry, looked up): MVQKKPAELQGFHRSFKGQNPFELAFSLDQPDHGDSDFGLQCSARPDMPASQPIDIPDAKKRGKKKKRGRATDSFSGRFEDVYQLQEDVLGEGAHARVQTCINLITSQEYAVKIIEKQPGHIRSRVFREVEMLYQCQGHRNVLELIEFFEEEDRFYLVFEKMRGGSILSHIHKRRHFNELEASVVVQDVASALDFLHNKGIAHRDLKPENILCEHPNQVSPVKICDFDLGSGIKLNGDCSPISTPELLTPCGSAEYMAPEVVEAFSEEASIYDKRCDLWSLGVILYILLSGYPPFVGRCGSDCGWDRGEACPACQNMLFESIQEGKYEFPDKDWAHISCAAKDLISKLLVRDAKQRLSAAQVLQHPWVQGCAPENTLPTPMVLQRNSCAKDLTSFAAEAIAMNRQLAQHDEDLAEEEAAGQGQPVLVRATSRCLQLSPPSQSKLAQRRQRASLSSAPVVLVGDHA
Chain of Serine/threonine-protein kinase tousled-like 2 (Homo sapiens) (Q86UE8 whole entry, looked up): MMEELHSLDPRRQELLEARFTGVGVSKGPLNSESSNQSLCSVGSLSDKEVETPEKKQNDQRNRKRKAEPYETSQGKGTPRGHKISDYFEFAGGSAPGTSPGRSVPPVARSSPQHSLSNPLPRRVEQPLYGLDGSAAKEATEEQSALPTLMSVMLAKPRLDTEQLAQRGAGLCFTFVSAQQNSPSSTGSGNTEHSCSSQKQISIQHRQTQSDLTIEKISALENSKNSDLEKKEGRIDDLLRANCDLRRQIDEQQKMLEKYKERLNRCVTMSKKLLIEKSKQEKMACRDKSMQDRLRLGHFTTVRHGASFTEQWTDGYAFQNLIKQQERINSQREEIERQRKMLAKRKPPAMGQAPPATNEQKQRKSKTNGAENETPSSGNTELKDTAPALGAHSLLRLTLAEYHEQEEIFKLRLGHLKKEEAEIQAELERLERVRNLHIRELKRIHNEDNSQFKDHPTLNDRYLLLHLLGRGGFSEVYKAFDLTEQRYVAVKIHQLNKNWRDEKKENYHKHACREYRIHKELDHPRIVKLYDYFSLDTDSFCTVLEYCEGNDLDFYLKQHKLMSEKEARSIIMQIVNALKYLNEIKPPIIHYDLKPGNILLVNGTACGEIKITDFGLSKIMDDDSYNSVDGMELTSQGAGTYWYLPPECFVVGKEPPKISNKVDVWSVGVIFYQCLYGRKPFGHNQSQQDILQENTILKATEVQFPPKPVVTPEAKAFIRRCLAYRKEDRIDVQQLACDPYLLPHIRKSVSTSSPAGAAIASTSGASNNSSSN
Chain of Serine/threonine-protein kinase 24 (Homo sapiens) (Q9Y6E0 whole entry, looked up): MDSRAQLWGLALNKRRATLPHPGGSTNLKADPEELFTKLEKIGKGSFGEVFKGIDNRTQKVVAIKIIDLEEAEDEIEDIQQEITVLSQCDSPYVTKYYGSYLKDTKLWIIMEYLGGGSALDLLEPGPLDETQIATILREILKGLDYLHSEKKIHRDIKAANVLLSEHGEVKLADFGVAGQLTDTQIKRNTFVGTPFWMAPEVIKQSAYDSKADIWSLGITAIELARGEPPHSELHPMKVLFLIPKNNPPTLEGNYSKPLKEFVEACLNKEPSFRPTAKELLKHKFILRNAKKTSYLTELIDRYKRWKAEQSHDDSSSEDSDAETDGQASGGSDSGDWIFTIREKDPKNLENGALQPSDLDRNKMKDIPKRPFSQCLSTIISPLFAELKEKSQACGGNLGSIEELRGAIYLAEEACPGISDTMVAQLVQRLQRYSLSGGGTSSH

SMILES | residual activity [1] [%] | residual activity [2] [%] | residual activity [3] [%] | residual activity [4] [%] | residual activity [5] [%] | residual activity [6] [%] | residual activity [7] [%] | residual activity [8] [%] | residual activity [9] [%] | residual activity [10] [%] | residual activity [11] [%] | residual activity [12] [%] | residual activity [13] [%] | residual activity [14] [%] | residual activity [15] [%] | residual activity [16] [%] | residual activity [17] [%] | residual activity [18] [%] | residual activity [19] [%] | residual activity [20] [%]
CC(C)c1nn(-c2c(Cl)cccc2Cl)c2nc(Cc3ccc(OCCO)cc3)[nH]c(=O)c12 | 109 | 78 | 23 | 2 | 98 | 75 | 146 | 75 | 103 | 102 | 96 | 87 | 63 | 70 | 90 | 87 | 86 | 89 | 80 | 37
O=c1cc(N2CCNCC2)oc2c(-c3ccccc3)cccc12 | 95 | 104 | 59 | 55 | – | 87 | – | – | – | – | 92 | 78 | 104 | 105 | 84 | 92 | 101 | 76 | – | 91
O=C(Nc1nc2ccccc2n1CCN1CCOCC1)c1cccc([N+](=O)[O-])c1 | 102 | 83 | 71 | 74 | 75 | 65 | – | – | – | – | – | – | 84 | 74 | 75 | – | 106 | 85 | – | –
CN(C)S(=O)(=O)c1ccc2c(c1)/C(=C/c1cc3c([nH]1)CCCC3)C(=O)N2 | 28 | 22 | 60 | 30 | 12 | 13 | – | 130 | 96 | 89 | 53 | 47 | 47 | 63 | 97 | 100 | 88 | 94 | 98 | 95
COc1cc2nccc(Oc3ccc(NC(=S)NC(=O)c4ccccc4C)cc3)c2cc1OC | 97 | 77 | 65 | 68 | 14 | 4 | 28 | 4 | 91 | 93 | 81 | 56 | 99 | 87 | 78 | 82 | – | 60 | 101 | 85
O=C(CCCc1ccc(-c2ccccc2F)cc1)Nc1ccc(O)cc1 | 98 | 73 | 93 | 96 | 102 | 83 | – | – | 105 | 85 | 96 | 84 | 67 | 60 | – | 106 | 89 | 103 | 103 | 95
O=C1NC(=O)C(c2c[nH]c3ccccc23)=C1c1c[nH]c2ccccc12 | 64 | 9 | 21 | 2 | – | 33 | – | 43 | – | – | – | 60 | 63 | 59 | – | – | – | – | 51 | 9
